The list is not random: actives were taken first. Their share in the collection is about 21%.
NS1 inh: influenza NS1 inhibition; AID 2326; Potency, µM (doses to about 46.1 µM); 270,000 tested, 0.4% active; calls by dose curve; note: actives are rising curves; nearly all actives have a fitted effect of over 50% in size
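OD600 was taken as the measure of yeast growth restored by compound in an NS1-expressing S. cerevisiae strain. Cells had been washed out of glucose medium and diluted 1:100 into galactose -URA medium, pH 6.0.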
Sm TGR inh: S. mansoni TGR enzyme inhibition | 360,000 tested, 3% active | AID 485364 | Q962Y6 | Potency, µM (series often up to 114 µM), actives largely listed as inhibitors | purified TGR, DTNB reduction, TNB absorbance 405 nm; note: nearly all actives have a fitted effect of over 60% in size
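TGR 20 nM + NADPH 100 uM (dispensed conc.), cpd preinc 15 min RT; start with NADPH (500 uM addition) then DTNB (15 mM addition). Kinetic TNB absorbance, 405 nm filter. Four-parameter Hill fit across titration.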
Shiga inhibitor: blocks Shiga toxin action in Vero cells; Vero cells, Shiga toxin protein synthesis inhibition reporter; inhibition, % at 38.7 µM; 290,000 tested, 9.2% active; AID 2315; in the data active = inhibition mostly above about 28%, no sharp cut-off; inactive = mostly below about 43%
Pf growth 48h: P. falciparum growth inhibition at 48 hours (one generation); P. falciparum luciferase growth in erythrocytes, 48 h; Potency, µM (titrated, usually from 28.7 µM), hits mostly inhibitors; 310,000 tested, 5.9% active; AID 504832
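Here the parasites carry a stable luciferase gene and grow inside erythrocytes in Albumax-based RPMI medium with compound for one erythrocytic cycle. Activity is scored as loss of luminescent signal.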
Pf growth 96h: inhibits malaria parasite growth, 96 h | P. falciparum luciferase reporter growth, 96 h | Potency, µM (series often up to 28.7 µM), hits mostly inhibitors | 320,000 tested, 6.9% active
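Parasite growth measured via integrated firefly luciferase reporter in P. falciparum. Infected erythrocytes at 2% hematocrit, 0.05% parasitemia final were treated 96 hours at 37 C under 5% CO2, and luminescence was read.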
CHX counter: counter-screen for Shiga toxin inhibitors: cycloheximide protein synthesis inhibition; cell reporter, cycloheximide protein synthesis inhibition counterscreen; max response, %; 300,000 tested, 12% active; in the data active = max response mostly above about 13%, no sharp cut-off; inactive = mostly below about 14%; note: read at 38.3 µM for the half of the compounds with a filed dose
Large screens that a line does not name were inactive; ! = a repeat was not active. Unless noted, calls come from the whole dose curve; as a rule, active = well fitted curve in the direction sought with a large enough effect; inconclusive = small, poorly fitted or top-dose-only effect, or another doubt; inactive = no such curve, though single readings can be large; an effect the other way counts as inactive or inconclusive.

O=C(NCCC(=O)N1CCN(c2ccccc2O)CC1)c1ccc(Br)cc1	Pf growth 48h inconclusive, Pf growth 96h inconclusive (no result: NS1 inh, Shiga inhibitor, CHX counter)
O=C(Nc1sc2c(c1C(=O)Nc1ccccc1Cl)CCCC2)c1ccccc1F	none (no result: NS1 inh, Shiga inhibitor, Pf growth 48h, Pf growth 96h, CHX counter)
O=C(Nc1cccc(Cl)c1Cl)c1cc(S(=O)(=O)N2CCCc3ccccc32)ccc1F	none (no result: NS1 inh, Shiga inhibitor, Pf growth 48h, Pf growth 96h, CHX counter)
Cc1cccc(Oc2nc(CN3CCOCC3)nc3sc4c(c23)CCCC4)c1	Pf growth 48h 10µM, Pf growth 96h inconclusive
O=C(NC12CC3CC(CC(C3)C1)C2)c1ccc(-c2ccccc2Cl)o1	Shiga inhibitor 161.4, CHX counter 43.6
CCCCCNCc1ccc(Cl)cc1	none
O=C(CSc1ncn[nH]1)N1N=C2/C(=C/c3ccccc3)CCCC2C1c1ccccc1 (stereo unspecified)	Pf growth 48h inconclusive, Pf growth 96h 7.4µM
COC(=O)[C@@H](Cc1ccc(O)cc1)NC(=O)[C@H]1CCC(=O)N1C(=O)OCc1ccccc1	none
O=C(CNC(=O)c1ccco1)OCC(=O)c1ccc2ccccc2c1	Pf growth 96h inconclusive
N=c1c(S(=O)(=O)c2ccc(Cl)cc2)cc2c(=O)n3ccccc3nc2n1CCc1ccccc1	Pf growth 48h inconclusive
CCN(CC)S(=O)(=O)c1cccc(C(=O)OCC(=O)Nc2ccc3c(c2)c2ccccc2n3CC)c1	none
COc1ccc(S(=O)(=O)NCC(=O)N(CC(=O)NCc2ccco2)C2CCCC2)cc1	none
COc1ccc(C(=O)NC(=S)N2CC(C)OC(C)C2)cc1 (stereo unspecified)	none
CCCCOc1ccc(N(CC(=O)NC2CCCC2)C(=O)CCC(=O)Nc2ccccn2)cc1	none
CCc1cccc(C)c1NC(=O)C1CCCO1 (stereo unspecified)	none
O=C(O)c1ccc(N/N=C/c2ccnc3ccccc23)cc1	Shiga inhibitor 91, CHX counter 41
CC1CCc2nn(CC(=O)N3CCc4ccccc43)cc2C1 (stereo unspecified)	Pf growth 96h 10µM (no result: Pf growth 48h)
CC(C)(C)n1nnnc1C(c1cccnc1)N1CCN(C2CCCCC2)CC1 (stereo unspecified)	none
COc1cc(C#Cc2c(C=O)n(C)c3ccccc23)cc(OC)c1	Pf growth 48h inconclusive, Pf growth 96h inconclusive (no result: NS1 inh, Shiga inhibitor, CHX counter)
CSCCC1Nc2ccc(S(=O)(=O)N3CCOCC3)cc2NC1=O (stereo unspecified)	Sm TGR inh 50µM, Pf growth 96h 10µM (no result: NS1 inh)
Cc1ccc(-c2cn(-c3ccccc3)c3[n+]2CCCS3)cc1	Pf growth 48h 1.04µM, Pf growth 96h 0.37µM!
Cc1cccn2c(=O)c(/C=C(\C#N)C(=O)NC3CCS(=O)(=O)C3)c(N3CCC(C(N)=O)CC3)nc12 (stereo unspecified)	none
N#Cc1ccsc1NC(=O)COC(=O)c1ccc(NC(N)=O)cc1	Shiga inhibitor 92, CHX counter 41
O=C(Nc1ccccc1F)Nc1ccccc1N1CCCCC1	Pf growth 48h inconclusive, Pf growth 96h inconclusive, CHX counter 10.0
CCn1cc(CN2CCC(C(=O)Nc3ccc(Oc4cccnc4)cc3)CC2)cn1	Pf growth 48h 13µM
CC(C)NC(=O)C1CCC(Cn2c(=O)c3sccc3n(CC(=O)NCc3ccccc3)c2=O)CC1 (stereo unspecified)	none (no result: NS1 inh, Shiga inhibitor, Pf growth 48h, Pf growth 96h, CHX counter)
Cc1ccc(NC(=S)N2CCC(c3ccccc3)C2)c(Cl)c1 (stereo unspecified)	Shiga inhibitor 72 (no result: NS1 inh)
c1ccc(CN2OCC3Cn4c(nc5ccccc54)C32)cc1 (stereo unspecified)	none
CCCN(CCC)S(=O)(=O)c1ccc(NS(=O)(=O)c2ccc(F)cc2)cc1	none
O=C(CCC(=O)Nc1ccccc1Cl)NNC(=O)NC1CCCCC1	none
O=C1/C(=C/c2cccc3ccccc23)CCCc2ccccc21	Shiga inhibitor 51.0, CHX counter 29.1
Cc1nc2nc(CCNS(=O)(=O)c3ccc(Cl)cc3)cn2nc1C	none
Cn1c2ccccc2c(=O)c2ccc(C#Cc3ccccn3)cc21	Sm TGR inh 32µM, Pf growth 48h inconclusive, Pf growth 96h 10µM
COc1cc(NC(=O)c2cnc(N)o2)cc(C(=O)Nc2cccc(C(F)(F)F)c2)c1	NS1 inh inconclusive, Pf growth 48h 10.4µM, Pf growth 96h 13.1µM
CN(C)/C=C(\C#N)C(=O)Nc1ccc(F)cc1	Shiga inhibitor 50, CHX counter 16
CC(C)CCNC(=O)[C@H](CC(C)C)NC(=O)[C@H]1O[C@@H]1C(=O)O	Pf growth 48h 3.7µM, Pf growth 96h 2.1µM
c1csc(-c2nc3ccccc3s2)c1	Shiga inhibitor 95.6, CHX counter 55.9
COc1ccc2[nH]c(C(=O)NCCCN3CCCC3=O)c(C)c2c1	none
COc1c([N+](=O)[O-])c(=O)n(-c2ccccc2)c2ccccc12	none
CC(C)CC(=O)Nc1ccc(C(=O)CN2CCN(c3ccc(O)cc3)CC2)cc1	Sm TGR inh 5.62µM
O=C(c1nn2c(C(F)(F)F)cc(-c3cccs3)nc2c1Br)N1CCCc2ccccc21	Pf growth 96h inconclusive, CHX counter 21
O=C1CN(C(=O)c2ccccc2F)c2ccccc2N1	none
COc1ccc(CN2C(=O)C(C)Oc3ccccc32)cc1 (stereo unspecified)	Pf growth 96h inconclusive
CN(C)CCCCN1CCc2c(n(C)c3ccccc23)C1=O	none (no result: Sm TGR inh, Shiga inhibitor, Pf growth 48h, Pf growth 96h, CHX counter)
CCn1cc(SCC(=O)N2CCc3ccccc32)c2ccccc21	Shiga inhibitor 54, CHX counter 27
Cc1ccc(S(=O)(=O)NC2=C(N3CCN(Cc4ccccc4)CC3)C(=O)c3ccccc3C2=O)cc1	Pf growth 48h inconclusive (no result: Pf growth 96h)
CC1=C(C(=O)Nc2ccccc2)C(c2ccco2)C(C#N)=C(SCC(=O)OC(C)C)N1 (stereo unspecified)	Sm TGR inh inconclusive, Pf growth 48h 2.33µM, Pf growth 96h 7.38µM
C=C1CCN(C(CC(C)C)C(=O)NCCCc2ccccc2)S(=O)(=O)c2ccccc21 (stereo unspecified)	none (no result: NS1 inh, Sm TGR inh, Pf growth 48h, Pf growth 96h)
COc1ccc(N(Cc2cc3ccccc3[nH]c2=O)S(=O)(=O)c2ccc(C)cc2)cc1	Shiga inhibitor 38.8, CHX counter 26.9
CCOc1cc(/C=C\[N+](=O)[O-])ccc1OCC(=O)N1CCOCC1	Sm TGR inh 10µM, Pf growth 48h inconclusive, Pf growth 96h inconclusive (no result: NS1 inh)
CCN1CCN(C(=O)c2ccccc2NS(=O)(=O)c2ccc(Cl)cc2)CC1	none
CC(C)(C)c1ccc(C(=O)c2c[nH]c(C(=O)NCc3cccnc3)c2)cc1	Pf growth 48h 8.28µM, Pf growth 96h 5.22µM, CHX counter 20.5
O=C(NC1CCCCC1)/C(=C/c1ccc(Cl)cc1)NC(=O)c1ccccc1	none (no result: NS1 inh, Shiga inhibitor, Pf growth 48h, Pf growth 96h, CHX counter)
CCc1nnc(NC(=O)c2ccc(OC)c(S(=O)(=O)N3CCCC3)c2)s1	Pf growth 48h inconclusive, Pf growth 96h inconclusive (no result: NS1 inh, Shiga inhibitor, CHX counter)
CC(=O)NCCc1nc2ccccc2n1CCc1ccccc1	Pf growth 48h inconclusive
Cc1cccc(NC(=O)CSc2ncc(-c3ccc(Br)cc3)[nH]2)c1	none (no result: NS1 inh, Shiga inhibitor, Pf growth 48h, Pf growth 96h, CHX counter)
N#Cc1ccc(C(=O)Nc2cc(-c3ccccc3)nn2-c2ccccc2)cc1	Pf growth 96h inconclusive (no result: NS1 inh, Shiga inhibitor, CHX counter)
Cc1nnc2n1N=C(c1ccc(F)cc1F)CS2	none (no result: NS1 inh, Shiga inhibitor, CHX counter)
O=C(Nc1ccc(Br)cc1)C1C2C=CC3(O2)C1C(=O)N(CCN1CCOCC1)C3C(=O)NC1CCCCC1 (stereo unspecified)	Pf growth 96h 10µM
COc1cc2c(cc1OC)C(c1cc3ccc(C)cc3[nH]c1=O)N(C(=O)c1ccco1)CC2 (stereo unspecified)	Pf growth 48h 13.1µM
COc1ccc(N2CCN(C(=O)CSc3ncnc4c3cnn4-c3ccccc3C)CC2)cc1	Pf growth 96h 6.57µM
